Results filed as inconclusive are left out. Active and inactive are the calls of the source. Calls follow the shape of the dose curve; as a rule, active = well fitted curve in the direction sought with a large enough effect; inconclusive = small, poorly fitted or top-dose-only effect, or another doubt; inactive = no such curve, though single readings can be large; an effect the other way counts as inactive or inconclusive.
How the values were obtained:
[1] = qHTS of pediatric cancer cell lines to identify multiple opportunities for drug repurposing: Primary screen for TC32 cells (AID 1347089); also: nearly all actives have a fitted effect of over 60% in size
Procedure, shortened: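 Luminescent ATP read-out (CellTiter-Glo) of metabolically active TC32 cells after 48 h exposure. Concentration-response curves came from 11-point (MIPE, 0.78 nM–46 µM) or 8-point (NPC, 0.59 nM–46 µM) primary titrations; follow-up used 11 points.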

[2] = qHTS of pediatric cancer cell lines to identify multiple opportunities for drug repurposing: Primary screen for DAOY cells (AID 1347090); also: nearly all actives have a fitted effect of over 55% in size
Procedure, shortened: (§1)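 Viability measured as metabolically active cells via CellTiter-Glo luminescence following 48 hours of compound exposure, 11-point dilutions in confirmatory testing. 500-1,000 cells/well plated 5 hours before dosing; controls were DMSO and 2.3 µM bortezomib.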

[3] = qHTS of pediatric cancer cell lines to identify multiple opportunities for drug repurposing: Primary screen for SJ-GBM2 cells (AID 1347091)
Procedure, shortened: as §1

[4] = qHTS of pediatric cancer cell lines to identify multiple opportunities for drug repurposing: Primary screen for A673 cells (AID 1347092); also: nearly all actives have a fitted effect of over 45% in size
Procedure, shortened: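 Cell viability of A673 measured by CellTiter-Glo ATP luminescence after 48 hours compound exposure. Dilution series spanned 0.78 nM to 46 µM (MIPE, 11-point) or 0.59 nM to 46 µM (NPC, 8-point); bortezomib 2.3 uM positive control.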

[5] = qHTS of pediatric cancer cell lines to identify multiple opportunities for drug repurposing: Primary screen for SK-N-MC cells (AID 1347093)
Procedure, shortened: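 Metabolically active cells were quantified by ATP-dependent luminescence (CellTiter-Glo, 15 min at room temperature) following 48 h treatment. Cells had been plated at 500-1,000 per well and settled for 5 h beforehand.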

[6] = qHTS of pediatric cancer cell lines to identify multiple opportunities for drug repurposing: Primary screen for BT-37 cells (AID 1347094)
Procedure, shortened: (§2)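 Primary screen of approved and investigational compounds on cells in growth media at 37 degrees C, 5% CO2. MIPE set at 11-point and NPC set at 8-point dilutions; viability scored by ATP-based luminescence at 48 hours.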

[7] = qHTS of pediatric cancer cell lines to identify multiple opportunities for drug repurposing: Primary screen for NB-EBc1 cells (AID 1347095)
Procedure, shortened: as §2

[8] = qHTS of pediatric cancer cell lines to identify multiple opportunities for drug repurposing: Primary screen for U-2 OS cells (AID 1347096); also: nearly all actives have a fitted effect of over 50% in size
Procedure, shortened: (§3)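 Viability after 48 h compound treatment at 37C, 500-1,000 cells/well, read as ATP luminescence with CellTiter-Glo. Primary screens used 11-point (MIPE, 0.78 nM-46 µM) or 8-point (NPC, 0.59 nM-46 µM) final concentrations; follow-up screens used 11-point dilutions.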

[9] = qHTS of pediatric cancer cell lines to identify multiple opportunities for drug repurposing: Primary screen for Saos-2 cells (AID 1347097); also: nearly all actives have a fitted effect of over 40% in size
Procedure, shortened: as §2

[10] = qHTS of pediatric cancer cell lines to identify multiple opportunities for drug repurposing: Primary screen for NB1643 cells (AID 1347099); also: nearly all actives have a fitted effect of over 50% in size
Procedure, shortened: as §2

[11] = qHTS of pediatric cancer cell lines to identify multiple opportunities for drug repurposing: Primary screen for LAN-5 cells (AID 1347100)
Procedure, shortened: as §3

[12] = qHTS of pediatric cancer cell lines to identify multiple opportunities for drug repurposing: Primary screen for BT-12 cells (AID 1347101); also: nearly all actives have a fitted effect of over 25% in size
Procedure, shortened: (§4)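 Cells (500-1,000/well) rested 5 h, then received compounds for 48 h; metabolically active cells were measured by CellTiter-Glo luminescence. Final concentrations spanned up to 46 µM (MIPE, 11-point) or 0.59 nM-46 µM (NPC, 8-point) in primary screens, 11-point in follow-ups.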

[13] = qHTS of pediatric cancer cell lines to identify multiple opportunities for drug repurposing: Primary screen for Rh18 cells (AID 1347102); also: nearly all actives have a fitted effect of over 65% in size
Procedure, shortened: as §3

[14] = qHTS of pediatric cancer cell lines to identify multiple opportunities for drug repurposing: Primary screen for OHS-50 cells (AID 1347103); also: nearly all actives have a fitted effect of over 40% in size
Procedure, shortened: as §4

[15] = qHTS of pediatric cancer cell lines to identify multiple opportunities for drug repurposing: Primary screen for RD cells (AID 1347104); also: nearly all actives have a fitted effect of over 55% in size
Procedure, shortened: as §2

[16] = qHTS of pediatric cancer cell lines to identify multiple opportunities for drug repurposing: Primary screen for MG 63 (6-TG R) cells (AID 1347105); also: nearly all actives have a fitted effect of over 50% in size
Procedure, shortened: as §2

[17] = qHTS of pediatric cancer cell lines to identify multiple opportunities for drug repurposing: Primary screen for Rh30 cells (AID 1347107); also: nearly all actives have a fitted effect of over 75% in size
Procedure, shortened: as §3

[18] = qHTS of pediatric cancer cell lines to identify multiple opportunities for drug repurposing: Primary screen for Rh41 cells (AID 1347108); also: nearly all actives have a fitted effect of over 70% in size
Procedure, shortened: as §2

[19] = qHTS of pediatric cancer cell lines to identify multiple opportunities for drug repurposing: Primary screen for SK-N-SH cells (AID 1347098); also: nearly all actives have a fitted effect of over 65% in size
Procedure, shortened: as §4

[20] = qHTS of pediatric cancer cell lines to identify multiple opportunities for drug repurposing: Primary screen for control Hh wild type fibroblast cells (AID 1347106); also: nearly all actives have a fitted effect of over 55% in size
Procedure, shortened: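 Cells (500-1,000/well) in growth media were settled 5 h at 37 degrees C, then given compounds for 48 h. Viability was read as CellTiter-Glo luminescence. Primary runs used MIPE at 11 points (0.78 nM-46 µM) and NPC at 8 points (0.59 nM-46 µM); follow-ups used 11 points.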

Measured: Potency
Potency is read from the fitted curve at half-maximal effect.

O=C(O)C(Cl)Cl
not listed: [19] | [20]
inactive: all other assays above

COC1=CC(C)=C[C@@H](C)[C@@H](O)[C@@H](C)CC(C)=CC=C[C@H](OC)[C@H]([C@@H](C)[C@@H](O)[C@H](C)[C@@]2(O)C[C@@H](O)[C@H](C)[C@@H](C(C)C)O2)OC1=O
active: [1] 0.33 µM | [2] 2.3 nM | [3] 1 nM | [4] 3.7 nM | [5] 2.1 nM | [6] 3.4 nM | [7] 1 nM | [8] 37200 nM | [9] 29600 nM | [19] 0.0136 µM | [10] 9.3 nM | [12] 4.9 nM | [13] 14.8 µM | [14] 1.4 nM | [15] 1 nM | [16] 5.9 nM | [18] 16.6 µM

CC[C@@H]1[C@@H](C)O[C@@](O)([C@@H](C)[C@H](O)[C@H](C)[C@H]2OC(=O)C=CC=C[C@@H](C)[C@@H]([C@@H](C)[C@@H](O)[C@H](C)[C@@]3(O)C[C@H](O[C@H]4C[C@H](O)[C@H](O)[C@H](C)O4)[C@H](CC)[C@@H](C)O3)OC(=O)C=CC=C[C@@H]2C)C[C@H]1O[C@H]1C[C@H](O)[C@H](O)[C@H](C)O1
active: [1] 18.6 µM | [2] 469 nM | [3] 526 nM | [4] 743 nM | [5] 372 nM | [6] 685 nM | [7] 418 nM | [8] 935 nM | [9] 372 nM | [19] 21.5 µM | [10] 833 nM | [11] 372 nM | [12] 863 nM | [13] 0.59 µM | [14] 306 nM | [15] 264 nM | [16] 590 nM | [20] 9.35 µM | [17] 0.935 µM | [18] 0.743 µM

C[C@@H]1CC[C@@]2(OC1)O[C@H]1C[C@H]3[C@@H]4CC=C5C[C@@H](O[C@@H]6O[C@H](CO)[C@@H](O[C@@H]7O[C@@H](C)[C@H](O)[C@@H](O)[C@@H]7O)[C@H](O)[C@@H]6O[C@@H]6O[C@@H](C)[C@H](O)[C@@H](O)[C@@H]6O)CC[C@]5(C)[C@@H]4CC[C@]3(C)[C@@H]1[C@H]2C
inactive: [20]
active: [1] 13.1 µM | [2] 7430 nM | [3] 5260 nM | [4] 3720 nM | [5] 1320 nM | [6] 6850 nM | [7] 4690 nM | [8] 9350 nM | [9] 5900 nM | [10] 5900 nM | [11] 3720 nM | [12] 6850 nM | [13] 4.18 µM | [14] 4320 nM | [15] 5900 nM | [16] 2960 nM | [17] 11.8 µM | [18] 14.8 µM

CN[C@@H](C)[C@H](O)c1ccccc1
inactive: all assays above

CC1=C(C(=O)O)N2C(=O)[C@@H](N)[C@H]2SC1
not listed: [19]
inactive: all other assays above

O=C(O)COc1ccccc1
not listed: [19] | [20]
inactive: all other assays above

C[C@@H]1O[C@@H](O[C@@H]2C=C3CC[C@@H]4[C@@H](CC[C@]5(C)[C@H](c6ccc(=O)oc6)CC[C@@]45O)[C@@]3(C)CC2)[C@H](O)[C@H](O)[C@H]1O
active: [1] 0.0415 µM | [2] 14.8 nM | [3] 8.3 nM | [4] 14.8 nM | [5] 8.3 nM | [6] 9.7 nM | [7] 41.8 nM | [8] 23.5 nM | [9] 52.6 nM | [10] 83.3 nM | [11] 14.8 nM | [12] 19.3 nM | [14] 17.2 nM | [15] 7.4 nM | [16] 4.7 nM | [18] 0.0235 µM

CCOC(=O)c1cncn1[C@H](C)c1ccccc1
not listed: [17]
inactive: all other assays above

c1ccc2c(CN3CCNCC3)cccc2c1
active: [5] 29600 nM
not listed: [10] | [11] | [14] | [19] | [20]
inactive: all other assays above

CC[N+]1(CCOC(=O)C(O)(c2ccccc2)c2ccccc2)CCCCC1
inactive: all assays above

COc1cccc2c1[C@]13CCN(CC4CC4)[C@H](C2)[C@]1(OC)CCC(=O)C3
inactive: all assays above

O=S(=O)(O)C(F)(F)C(F)(F)C(F)(F)C(F)(F)C(F)(F)C(F)(F)C(F)(F)C(F)(F)F
inactive: all assays above

CCC1(CCC(C)C)C(=O)NC(=O)NC1=O
not listed: [12]
inactive: all other assays above

O=C(O)CCCOc1ccc(Cl)cc1Cl
active: [4] 313 nM
not listed: [14] | [19]
inactive: all other assays above

O=c1[nH]c2ccc(Cl)cc2c(N[C@@H]2CN3CCC2CC3)c1-c1nc2ccccc2[nH]1
inactive: [17]
active: [1] 0.93 µM | [2] 743 nM | [3] 46.9 nM | [4] 296 nM | [5] 33.2 nM | [6] 5440 nM | [7] 41.8 nM | [8] 187 nM | [9] 418 nM | [19] 9.61 µM | [10] 526 nM | [11] 148 nM | [12] 15300 nM | [14] 109 nM | [15] 5900 nM | [16] 235 nM | [20] 16.6 µM | [18] 14.8 µM

CC(Cc1ccc(O)cc1)NCC(O)c1cc(O)cc(O)c1 (stereo unspecified)
inactive: all assays above

CC(C)NCC(O)c1ccc([N+](=O)[O-])cc1 (stereo unspecified)
not listed: [19] | [20]
inactive: all other assays above

Cc1nc(-c2ccc(-c3ccc(C(=O)N4CCc5cc6c(cc54)C4(CCN(C)CC4)CO6)cc3)c(C)c2)no1
not listed: [19]
inactive: all other assays above

CC(O)CN1CCN(CC(=O)[O-])CCN(CC(=O)[O-])CCN(CC(=O)[O-])CC1.[Gd+3] (stereo unspecified)
not listed: [8]
inactive: all other assays above

CN(C)[C@@H]1C(=O)C(C(N)=O)=C(O)[C@@]2(O)C(=O)C3=C(O)c4c(O)cccc4[C@@](C)(O)[C@H]3[C@H](O)[C@@H]12
not listed: [19] | [20]
inactive: all other assays above

COC(=O)c1cncn1C(C)c1ccccc1 (stereo unspecified)
not listed: [9] | [19] | [20]
inactive: all other assays above

C[C@@H]1[C@H](O)[C@@H](C)C=CC=CCCC=CC=CC=CC=C[C@H](O[C@H]2O[C@@H](C)[C@H](O)[C@@H](N)[C@@H]2O)CC2O[C@](O)(C[C@@H](O)[C@H](O)CC[C@@H](O)C[C@@H](O)C[C@@H](O)CC(=O)O[C@H]1C)C[C@H](O)[C@H]2C(=O)O
not listed: [19]
inactive: all other assays above

C[C@@]12OC(=O)[C@]1([C@@H](O)[C@@H]1C=CCCC1)NC(=O)[C@H]2CCCl
active: [1] 7.39 µM | [2] 118 nM | [3] 10.5 nM | [4] 46.9 nM | [5] 8.3 nM | [6] 96.8 nM | [7] 10.5 nM | [8] 235 nM | [9] 37.2 nM | [19] 0.171 µM | [10] 74.3 nM | [11] 52.6 nM | [12] 137 nM | [13] 0.0526 µM | [14] 68.5 nM | [15] 52.6 nM | [16] 29.6 nM | [17] 5.9 µM | [18] 0.059 µM

Reference: PubChem BioAssay (NCATS)
